According to PubChem BioAssay (NCI):
Compounds without any hit were thinned out: in the full panel of roughly 83,000, 20% have a hit.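 Single-dose data. Exposure time 48 hours. Values below 10 considered active.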 Unmarked numbers belong to inactive results. Activity calls are given as the source filed them.

Assays:
Assay in all cases: NCI-60 one-dose screen, 48 h (100 = growth as untreated, 0 = no growth, -100 = all killed)
Settings in all cases: 10 µM unless noted
SK-MEL-2 melanoma = test system: SK-MEL-2 melanoma
EKVX NSCLC = test system: EKVX NSCLC
SN12C renal = test system: SN12C renal
UO-31 renal = test system: UO-31 renal
TK-10 renal = test system: TK-10 renal
ACHN renal = test system: ACHN renal
CAKI-1 renal = test system: CAKI-1 renal
A498 renal = test system: A498 renal
CCRF-CEM leukemia = test system: CCRF-CEM leukemia
MOLT-4 leukemia = test system: MOLT-4 leukemia
RPMI-8226 leukemia = test system: RPMI-8226 leukemia
OVCAR-8 ovarian = test system: OVCAR-8 ovarian
OVCAR-5 ovarian = test system: OVCAR-5 ovarian
OVCAR-4 ovarian = test system: OVCAR-4 ovarian
SK-OV-3 ovarian = test system: SK-OV-3 ovarian
IGROV1 ovarian = test system: IGROV1 ovarian
OVCAR-3 ovarian = test system: OVCAR-3 ovarian
HS 578T breast = test system: HS 578T breast
NCI/ADR-RES ovarian = test system: NCI/ADR-RES ovarian
SR leukemia = test system: SR leukemia

Row | SMILES | growth (SK-MEL-2 melanoma) | growth (EKVX NSCLC) | growth (SN12C renal) | growth (UO-31 renal) | growth (TK-10 renal) | growth (ACHN renal) | growth (CAKI-1 renal) | growth (A498 renal) | growth (CCRF-CEM leukemia) | growth (MOLT-4 leukemia) | growth (RPMI-8226 leukemia) | growth (OVCAR-8 ovarian) | growth (OVCAR-5 ovarian) | growth (OVCAR-4 ovarian) | growth (SK-OV-3 ovarian) | growth (IGROV1 ovarian) | growth (OVCAR-3 ovarian) | growth (HS 578T breast) | growth (NCI/ADR-RES ovarian) | growth (SR leukemia)
1 | CCC(CC)(N(CC(=O)O)CC(=O)O)C(CC)(CC)N(CC(=O)O)CC(=O)O | 112% | 117% | 94.8% | 103% | 103% | 116% | 98.4% | 126% | 93% | 107% | 82.7% | 101% | 117% | 101% | 104% | 116% | 121% | 118% | 107% | –
2 | O=C(N/N=C/c1ccc(Cl)cc1Cl)c1ccc2nc(-c3ccc(Cl)cc3)[nH]c2c1 | 38.9% | 8.23% (active) | -36.9% (active) | 21.6% | -4.33% (active) | -20.2% (active) | 61.2% | 56.2% | 15.5% | 4.45% (active) | 2.83% (active) | 14.2% | 23.7% | – | 49.8% | -27.4% (active) | -52.9% (active) | 33% | 41.2% | –
3 | Cc1nc2sc(C(=O)Nc3ccccc3)c(N)c2cc1C(=O)/C=C/c1ccccc1 | 18.4% | 43.2% | -27.1% (active) | -82.6% (active) | -18.1% (active) | 3.7% (active) | -54.1% (active) | 9.65% (active) | 6.14% (active) | 15.3% | -33.9% (active) | -1.16% (active) | 16.6% | 4.43% (active) | 35.4% | – | -47.5% (active) | 12% | -10.7% (active) | –
4 | N#C/C(=C\c1ccc(Cl)cc1Cl)C(=O)Nc1ncc(Cc2ccc(Cl)c(Cl)c2)s1 | 88.8% | 96.1% | 92.2% | 65.7% | 80.7% | 47.7% | 52.3% | 101% | 87.7% | 92.9% | 92.9% | 91.6% | 71.5% | 82.8% | 96.6% | 85.6% | 98.9% | 94.3% | 83.2% | –
5 | CC(C)=CC(=O)N[C@@H]1CC2CCC3C(CC[C@@]4(C)C3CC[C@@H]4C(C)N(C)C)[C@@]2(C)C[C@@H]1O (stereo not given in full) | 124% | 32.9% | 71.3% | 10.1% | 84.5% | 69.6% | 76.6% | 67.2% | 30% | -7.31% (active) | -2.36% (active) | 81.8% | 81.4% | 11.5% | 81.3% | – | 46.5% | 59.7% | 52.5% | –
6 | COc1ccc(Cl)cc1Nc1nc(C(F)(F)F)ccc1C(=O)N/N=C/c1ccccc1Cl | -7.25% (active) | -0.149% (active) | 0.596% (active) | 2.9% (active) | 15.6% | 3.39% (active) | 11.5% | 28.1% | 7.11% (active) | 3.07% (active) | -56.6% (active) | 11.2% | 22% | -18.3% (active) | 11.7% | 4.17% (active) | 1.6% (active) | 9.51% (active) | 0.235% (active) | –
7 | CCN(CC)S(=O)(=O)c1ccc(S(=O)(=O)N2CCC[C@@H](C(=O)N3CCN(C(=O)OC(C)(C)C)CC3)C2)cc1 | 101% | 54.9% | 87.4% | 73.6% | 78.6% | 71.4% | 52.1% | 27.8% | 66.9% | 60.8% | 53.7% | 63.3% | 102% | 26.1% | 90.5% | – | 73.5% | 87.2% | 62% | –
8 | COc1ccc(C(O)c2cc3c(N)c(C(=O)Nc4cccc(Cl)c4)sc3nc2C)cc1 (stereo not given) | 53.7% | 48.4% | 22.2% | 45.4% | 64% | 30.3% | 24.7% | 8.34% (active) | 8.82% (active) | 15.4% | 15.8% | 13.5% | 28.5% | 50.7% | 19% | 24.5% | 7.47% (active) | -8.06% (active) | 13.2% | –
9 | CCCCCCC(CCCC)COC(=O)c1ccc(Cl)cc1 (stereo not given) | 109% | 112% | 105% | 98% | 110% | 110% | 100% | 93.9% | 105% | 98.8% | – | 109% | 115% | – | 107% | 111% | 114% | 109% | 115% | 99.1%
10 | C/C(=N\O)C(=O)NCCCCCC(=O)Nc1ccccc1 | 110% | 98.2% | 98.5% | 90.3% | 89.6% | 109% | 91.9% | 90.2% | 101% | 101% | – | 96.2% | 106% | 103% | 102% | – | 109% | 114% | 103% | 104%
11 | N=C(N)SCc1cccc2c(CSC(=N)N)cccc12 | 106% | 107% | 94% | 84.9% | 106% | 108% | 94.4% | 87.2% | 119% | 119% | 107% | 102% | 92.4% | 116% | 113% | 99.2% | 102% | 100% | 105% | –
12 | Cc1ccc(C)n1/C=C/n1c(C)ccc1C | 109% | 85.9% | 118% | 93.6% | 93.5% | 112% | 69.5% | 85.8% | 88.4% | 117% | 78.6% | 99.3% | 101% | 98.4% | 100% | 16.2% | 146% | 113% | 92.4% | –
13 | CC(=O)c1c(Nc2ccc(F)c(F)c2F)[nH]c2c(F)cc(F)cc2c1=O | -52.6% (active) | 9.73% (active) | 1.04% (active) | 4.44% (active) | 12.7% | 0.167% (active) | -10.4% (active) | -33.4% (active) | 6.3% (active) | -3.98% (active) | -10.6% (active) | 5.38% (active) | 12.8% | 12.1% | -4.26% (active) | 16.2% | 7.99% (active) | 4.13% (active) | 1.67% (active) | –
14 | CCOC(=O)C/C(=N\Nc1cc(=O)[nH]c2ccc(Cl)cc12)C(=O)OCC | 116% | 105% | 94.9% | 83.7% | 104% | 99.3% | 92.4% | 108% | -51.5% (active) | -0.305% (active) | 57.2% | 110% | 98.9% | 107% | 123% | 97.6% | 110% | 94.9% | 95.8% | –
15 | COc1ccc(C2=C/C(=C\c3ccc(Cl)cc3)C(=O)N2/N=C/c2ccc(Cl)cc2)cc1 | 107% | 93.8% | 87.7% | 79.4% | 87.2% | 98.3% | 90.5% | 103% | 100% | 92% | 101% | 83.5% | 103% | 79.2% | 88.6% | 91.2% | 99.6% | 91.4% | 104% | –
16 | CS(=O)(=O)Nc1cncc(-c2ccc3ncnc(Nc4ccc(F)c(Cl)c4)c3c2)c1 | 8.23% (active) | 0.905% (active) | 33.9% | 38.1% | -2.22% (active) | 32.3% | 44.7% | -7.33% (active) | 11.8% | -22.8% (active) | 15.7% | 47.1% | 33.3% | 63.4% | -0.027% (active) | – | 22.1% | – | 84% | –
17 | O=C1Nc2ccccc2/C1=C/c1cn(C[C@@H](O)Cn2c3ccccc3c(=O)c3ccccc32)c2ccccc12 | 79.9% | 73.1% | 73.7% | 30.4% | 90.6% | 65.5% | 74.2% | 91.1% | 70.5% | 62.6% | 67.1% | 68.5% | 86.7% | 88% | 73.3% | 53.7% | 73.5% | 62.8% | 85.4% | –
